# Laboratory results as given in PubChem BioAssay (Tox21).
# Several values for one entry are separate records, joined by “and”; a condition that tells them apart may be missing. Equal values may be shown once. Inconclusive results are not listed. Entries that show only a call come without a potency. Some structures have more than one record in an assay (separate samples or runs), and their calls can disagree. Activity calls are given as the source filed them. Unless noted, calls follow the shape of the dose curve; as a rule, active = well fitted curve in the direction sought with a large enough effect in the repeat runs; inconclusive = weak or mixed curves; inactive = no such curve, though single readings can be large; an effect the other way counts as inactive or inconclusive.
# How the values were obtained:
# [1] = qHTS assay to identify small molecule agonists of the peroxisome proliferator-activated receptor delta (PPARd) signaling pathway - cell viability counter screen (AID 743211); also: nearly all actives have a fitted effect of over 55% in size; also: potency is read from the fitted curve at half-maximal effect
# Method in brief: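 PPARd-bla HEK293H cells (3000/well) were pre-incubated 5 h at 37 C, then exposed to compound for 17 h at 37 C. After 2 h with LiveBLAzer substrate, CellTiter-Glo was added to the same wells; luminescence read after 30 min at room temperature.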
# [2] = qHTS assay to identify small molecule antagonists of the peroxisome proliferator-activated receptor delta (PPARd) signaling pathway - cell viability counter screen (AID 743213); also: nearly all actives have a fitted effect of over 50% in size; also: potency is read from the fitted curve at half-maximal effect
# Method in brief: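 Cytotoxicity counter screen: CellTiter-Glo luminescence read 30 min after addition, in the same wells as the reporter assay. There, PPARd UAS-bla HEK293H cells (3000/well) were treated 17 h at 37 C with compound and 300 nM L165041.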
# [3] = target: Peroxisome proliferator-activated receptor delta (Homo sapiens) (UniProt Q03181); assay: qHTS assay to identify small molecule antagonists of the peroxisome proliferator-activated receptor delta (PPARd) signaling pathway (AID 743215; active = well fitted inhibition curve with a large enough effect in the signal ratio in the repeat runs, not every such curve was filed as active; the % refers to the signal ratio;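 also: cells stimulated with agonist L165041 at 300 nM final during compound exposure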; also: potency is read from the fitted curve at half-maximal effect)
# Peroxisome proliferator-activated receptor delta (Homo sapiens), sequence (Q03181 whole entry, looked up): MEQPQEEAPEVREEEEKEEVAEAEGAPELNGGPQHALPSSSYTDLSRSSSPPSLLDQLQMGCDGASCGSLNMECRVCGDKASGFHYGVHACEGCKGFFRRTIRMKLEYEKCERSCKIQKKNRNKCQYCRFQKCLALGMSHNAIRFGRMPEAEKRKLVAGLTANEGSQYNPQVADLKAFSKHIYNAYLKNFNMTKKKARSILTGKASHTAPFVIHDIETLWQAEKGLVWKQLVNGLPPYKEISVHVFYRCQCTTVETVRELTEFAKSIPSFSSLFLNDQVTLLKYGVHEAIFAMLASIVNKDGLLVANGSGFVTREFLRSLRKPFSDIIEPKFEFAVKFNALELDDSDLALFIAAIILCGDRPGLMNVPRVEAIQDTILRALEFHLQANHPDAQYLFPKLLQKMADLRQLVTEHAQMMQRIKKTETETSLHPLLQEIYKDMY
# Method in brief: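 HEK293H UAS-bla, PPARd; agonist L165041 300 nM final with cpd in DMSO; 37 C 17 h; FRET substrate, RT 2 h; fluorescence intensity.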
# [4] = target: Bile acid receptor (Homo sapiens) (UniProt Q96RI1); assay: qHTS assay to identify small molecule antagonists of the farnesoid-X-receptor (FXR) signaling pathway (AID 743217; active = well fitted inhibition curve with a large enough effect in the signal ratio in the repeat runs, not every such curve was filed as active; the % refers to the signal ratio; also: potency is read from the fitted curve at half-maximal effect)
# Bile acid receptor (Homo sapiens), sequence (Q96RI1 whole entry, looked up): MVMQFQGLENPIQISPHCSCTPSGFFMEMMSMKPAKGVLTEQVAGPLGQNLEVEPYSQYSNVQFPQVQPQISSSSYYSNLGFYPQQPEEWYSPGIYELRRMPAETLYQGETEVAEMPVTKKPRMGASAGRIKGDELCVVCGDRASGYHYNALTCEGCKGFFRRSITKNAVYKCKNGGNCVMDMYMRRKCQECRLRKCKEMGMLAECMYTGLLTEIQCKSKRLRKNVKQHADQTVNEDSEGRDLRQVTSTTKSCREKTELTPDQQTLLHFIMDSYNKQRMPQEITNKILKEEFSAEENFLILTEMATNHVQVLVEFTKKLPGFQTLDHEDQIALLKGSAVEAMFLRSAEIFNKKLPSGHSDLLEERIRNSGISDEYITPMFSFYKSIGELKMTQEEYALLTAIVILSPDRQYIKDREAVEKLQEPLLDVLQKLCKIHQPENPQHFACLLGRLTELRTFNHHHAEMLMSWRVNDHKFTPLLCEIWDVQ
# Method in brief: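 GeneBLAzer FXR-UAS-bla HEK 293T, CDCA-stimulated (50 uM final). Compound treatment 16 h, 37 °C. Detection: beta-lactamase cleavage of B/G FRET substrate, fluorescence.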
# [5] = qHTS assay to identify small molecule agonists of the farnesoid-X-receptor (FXR) signaling pathway - cell viability counter screen (AID 743218); also: nearly all actives have a fitted effect of over 45% in size; also: potency is read from the fitted curve at half-maximal effect
# Method in brief: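 Parallel cytotoxicity test: compound-treated (16 h, 37 C) HEK 293T FXR-bla reporter cells were lysed with CellTiter-Glo and luminescence recorded.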
# [6] = target: Bile acid receptor (Homo sapiens) (UniProt Q96RI1); assay: qHTS assay to identify small molecule agonists of the farnesoid-X-receptor (FXR) signaling pathway (AID 743220; active = well fitted activation curve with a large enough effect in the signal ratio in the repeat runs, not every such curve was filed as active; the % refers to the signal ratio)
# Method in brief: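 Beta-lactamase reporter under UAS control in GeneBLAzer FXR HEK 293T cells (5000/well) measured with LiveBLAzer FRET substrate after 2 h at room temperature. Compound exposure lasted 16 h at 37C.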
# [7] = qHTS assay to identify small molecule antagonists of the farnesoid-X-receptor (FXR) signaling pathway - cell viability counter screen (AID 743221; active = well fitted cell-killing curve with a large enough effect in the repeat runs, not every such curve was filed as active; also: nearly all actives have a fitted effect of over 50% in size; also: potency is read from the fitted curve at half-maximal effect)
# Method in brief: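 GeneBLAzer FXR-UAS-bla HEK 293T cells, compound plus chenodeoxycholic acid (50 uM final), 16 h at 37 C. CellTiter-Glo added to the same wells after the beta-lactamase read; luminescence read after 30 min at room temperature as viability.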
# [8] = target: Vitamin D3 receptor (Homo sapiens) (UniProt P11473); assay: qHTS assay to identify small molecule agonists of the vitamin D receptor (VDR) signaling pathway (AID 743222; calls by dose curve)
# Vitamin D3 receptor (Homo sapiens), sequence (P11473 whole entry, looked up): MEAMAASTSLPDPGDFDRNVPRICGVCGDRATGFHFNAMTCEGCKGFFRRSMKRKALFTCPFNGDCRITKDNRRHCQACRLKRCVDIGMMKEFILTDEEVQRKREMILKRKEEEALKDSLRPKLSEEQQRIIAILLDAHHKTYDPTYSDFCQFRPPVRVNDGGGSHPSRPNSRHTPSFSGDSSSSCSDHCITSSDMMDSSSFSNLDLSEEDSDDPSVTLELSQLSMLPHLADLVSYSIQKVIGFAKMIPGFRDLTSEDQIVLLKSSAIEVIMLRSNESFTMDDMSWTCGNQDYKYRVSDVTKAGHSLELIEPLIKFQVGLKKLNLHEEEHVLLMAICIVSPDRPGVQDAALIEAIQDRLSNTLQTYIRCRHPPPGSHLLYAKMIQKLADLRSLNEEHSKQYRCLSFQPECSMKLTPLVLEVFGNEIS
# Method in brief: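 In VDR-bla cells, compound-induced beta-lactamase expression is quantified by FRET substrate fluorescence. Treatment lasts 16 h at 37C; substrate develops 2 h at room temperature.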
# [9] = target: Vitamin D3 receptor (Homo sapiens) (UniProt P11473); assay: qHTS assay to identify small molecule antagonists of the vitamin D receptor (VDR) signaling pathway (AID 743223; active = well fitted inhibition curve with a large enough effect in the signal ratio in the repeat runs, not every such curve was filed as active; the % refers to the signal ratio)
# Method in brief: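 VDR-bla cells were treated with compound plus 3 nM final 1alpha,25-dihydroxyvitamin D3 for 16 h at 37C. Beta-lactamase reporter read by B/G FRET substrate fluorescence after 2 h at room temperature. qHTS format.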
# [10] = target: Peroxisome proliferator-activated receptor delta (Homo sapiens) (UniProt Q03181); assay: qHTS assay to identify small molecule agonists of the peroxisome proliferator-activated receptor delta (PPARd) signaling pathway (AID 743212; calls by dose curve)
# Method in brief: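 A PPARd-bla HEK293H line with beta-lactamase under an Upstream Activator Sequence is treated with compounds at 37 C. Substrate loading for 2 h at room temperature precedes the fluorescence measurement.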
smiles,measurement,setting,value
CN(C)c1nc(N(C)C)nc(N(C)C)n1,Potency,[1],inactive
same,Potency,[2],inactive
same,Potency,[3],inactive
same,Potency,[4],inactive
same,"viability change, negative = cytotoxic",[5],-6.22% [at 5.95 µM] (inactive)
same,outcome,[6],inactive
same,Potency,[7],inactive
same,outcome,[8],inactive
same,outcome,[9],inactive
Nc1ccc(Nc2ccccc2)cc1,Potency,[1],inactive
same,Potency,[2],inactive
same,Potency,[5],inactive
O=C(c1ccc(OCCN2CCCCC2)cc1)c1c(-c2ccc(O)cc2)sc2cc(O)ccc12,Potency,[1],38.9 µM (active) and 12.3 µM (active) and 26.6 µM (active)
same,Potency,[2],24.6 µM (active) and 8.71 µM (active) and 26.6 µM (active)
same,Potency,[5],49 µM (active) and 12.3 µM (active) and 23.7 µM (active)
same,Potency,[7],55 µM (active)
O=CCc1ccccc1,Potency,[1],inactive
same,Potency,[2],inactive
same,Potency,[4],inactive
same,Potency,[5],inactive
same,outcome,[6],inactive
same,Potency,[7],inactive
same,outcome,[8],inactive
same,outcome,[9],inactive
OC[C@H]1O[C@@H]2O[C@H]3[C@H](O)[C@@H](O)[C@@H](O[C@H]4[C@H](O)[C@@H](O)[C@@H](O[C@H]5[C@H](O)[C@@H](O)[C@@H](O[C@H]6[C@H](O)[C@@H](O)[C@@H](O[C@H]7[C@H](O)[C@@H](O)[C@@H](O[C@H]8[C@H](O)[C@@H](O)[C@@H](O[C@H]1[C@H](O)[C@H]2O)O[C@@H]8CO)O[C@@H]7CO)O[C@@H]6CO)O[C@@H]5CO)O[C@@H]4CO)O[C@@H]3CO,Potency,[1],inactive
same,Potency,[2],inactive
same,Potency,[5],inactive
same,Potency,[7],inactive
O=C(/C=C/C=C/c1ccc2c(c1)OCO2)N1CCCCC1,Potency,[1],inactive
same,Potency,[2],inactive
same,Potency,[4],inactive and 54.9 µM (active)
same,Potency,[5],inactive
same,outcome,[6],inactive
same,Potency,[7],inactive
same,outcome,[8],inactive
same,outcome,[9],inactive
c1cc(N(CC2CO2)CC2CO2)ccc1OCC1CO1 (stereo not drawn),Potency,[2],inactive
C=C(C)C1CC=C(C)CC1 (stereo not drawn),Potency,[1],inactive
same,Potency,[2],inactive
same,Potency,[5],inactive
same,Potency,[7],inactive
Cc1cccc(N(C)C(=S)Oc2ccc3ccccc3c2)c1,Potency,[2],inactive
same,Potency,[4],inactive
same,Potency,[5],inactive
same,outcome,[6],inactive
same,Potency,[7],inactive
same,outcome,[8],inactive
same,outcome,[9],inactive
O=C(COc1ccc(Cl)cc1)N1CCN(Cc2ccc3c(c2)OCO3)CC1,Potency,[1],inactive
same,Potency,[2],inactive
same,Potency,[3],inactive
same,outcome,[8],inactive
same,outcome,[9],inactive
c1ccncc1,Potency,[1],inactive
same,Potency,[2],inactive
same,Potency,[5],inactive
same,Potency,[7],inactive
same,outcome,[8],inactive
CC(C)OB(OC(C)C)OC(C)C,Potency,[1],inactive
same,Potency,[2],inactive
same,Potency,[4],inactive
same,Potency,[5],inactive
same,outcome,[6],inactive
same,Potency,[7],inactive
same,outcome,[8],inactive
same,outcome,[9],inactive
O=C(c1ccccc1)c1ccccc1O,Potency,[1],inactive
same,Potency,[2],inactive
same,Potency,[5],inactive
same,outcome,[8],inactive
same,outcome,[9],inactive
O=P(O)(O)O,Potency,[1],inactive
same,Potency,[2],inactive
same,Potency,[4],inactive
same,Potency,[5],inactive
same,outcome,[6],inactive
same,outcome,[8],inactive
same,outcome,[9],inactive
C#C[C@]1(O)CC[C@H]2[C@@H]3CCc4cc(OC)ccc4[C@H]3CC[C@@]21C,outcome,[10],inactive
same,Potency,[2],inactive
same,Potency,[3],inactive
same,Potency,[4],inactive
same,Potency,[5],inactive
same,outcome,[6],inactive
same,outcome,[8],inactive
same,outcome,[9],inactive
Cc1ccc(C(=O)c2cc(O)c(O)c([N+](=O)[O-])c2)cc1,Potency,[1],inactive
same,Potency,[2],inactive
same,Potency,[5],inactive
same,Potency,[7],inactive
same,outcome,[9],inactive
O=C(Nc1ccc(Cl)cc1)Nc1ccc(Cl)c(Cl)c1,outcome,[10],inactive
same,Potency,[2],19.4 µM (active)
same,Potency,[3],19.4 µM (active)
same,Potency,[5],inactive and 2.66 µM (active)
same,outcome,[6],inactive
O=C(Nc1ccc([N+](=O)[O-])cc1Cl)c1cc(Cl)ccc1O,Potency,[1],219 nM (active) and 259 nM (active)
same,Potency,[2],1.64 µM (active)
same,Potency,[5],1.38 µM (active) and 1.16 µM (active)
same,outcome,[6],inactive
CN(C)C(=N)N=C(N)N,Potency,[1],inactive
same,Potency,[2],inactive
same,Potency,[5],inactive
Nc1ncn([C@@H]2O[C@H](CO)[C@@H](O)[C@H]2O)c(=O)n1,Potency,[1],inactive
same,Potency,[2],inactive
same,Potency,[5],inactive
same,outcome,[8],inactive
CCCCNS(=O)(=O)c1ccccc1,Potency,[1],inactive
same,Potency,[2],inactive
same,Potency,[4],inactive
same,Potency,[5],inactive
same,outcome,[6],inactive
same,Potency,[7],inactive
same,outcome,[8],inactive
same,outcome,[9],inactive
Nc1ccc(S(=O)(=O)Nc2cnc3ccccc3n2)cc1,Potency,[1],inactive
same,Potency,[2],inactive
same,Potency,[5],inactive
same,Potency,[7],inactive
same,outcome,[8],inactive
same,outcome,[9],inactive
COc1cc([C@@H]2c3cc4c(cc3[C@H](O)[C@H]3COC(=O)[C@H]23)OCO4)cc(OC)c1OC,Potency,[1],inactive
same,Potency,[3],inactive
same,Potency,[5],inactive
same,Potency,[7],inactive
same,outcome,[8],inactive
C[C@]12CC[C@H]3[C@@H](CCC4=CC(=O)CC[C@@]43C)[C@@H]1CC[C@@H]2C(=O)CO,Potency,[1],inactive
same,Potency,[2],inactive
same,Potency,[5],inactive
same,Potency,[7],inactive
same,outcome,[8],inactive
C=C(C)C(=O)OCCOC(=O)C(=C)C,Potency,[1],inactive
same,Potency,[3],inactive
same,Potency,[5],inactive
same,outcome,[8],inactive
same,outcome,[9],inactive
CCCCc1oc2ccccc2c1C(=O)c1cc(I)c(OCCN(CC)CC)c(I)c1,Potency,[1],22.1 µM (active) and 16.8 µM (active)
same,Potency,[2],15.6 µM (active) and 23.7 µM (active)
same,Potency,[5],34.9 µM (active) and 18.8 µM (active)
same,outcome,[6],inactive
same,Potency,[7],34.9 µM (active) and 29.8 µM (active)
same,outcome,[9],inactive
c1ccc2sc(SSN3CCOCC3)nc2c1,Potency,[1],15.5 µM (active)
same,Potency,[2],inactive
same,Potency,[4],inactive
same,Potency,[5],inactive
same,outcome,[6],inactive
same,Potency,[7],inactive
same,outcome,[9],inactive
C/C=C/C(=O)O,Potency,[1],inactive
same,Potency,[2],inactive
same,Potency,[5],inactive
same,outcome,[8],inactive
same,outcome,[9],inactive
CC(C)=CCCC(C)CCO (stereo not drawn),Potency,[1],inactive
same,Potency,[2],inactive
same,Potency,[5],inactive
same,Potency,[7],inactive
